Bioassay records (PubChem)
GLS inh – glutaminase GLS (human) inhibition | O94925 | GLS enzymatic activity, qHTS titration | Potency, µM (series often up to 45.5 µM), actives largely listed as inhibitors | 0.21% of 410,000 active | AID 624170
Target sequence (O94925 whole entry, looked up): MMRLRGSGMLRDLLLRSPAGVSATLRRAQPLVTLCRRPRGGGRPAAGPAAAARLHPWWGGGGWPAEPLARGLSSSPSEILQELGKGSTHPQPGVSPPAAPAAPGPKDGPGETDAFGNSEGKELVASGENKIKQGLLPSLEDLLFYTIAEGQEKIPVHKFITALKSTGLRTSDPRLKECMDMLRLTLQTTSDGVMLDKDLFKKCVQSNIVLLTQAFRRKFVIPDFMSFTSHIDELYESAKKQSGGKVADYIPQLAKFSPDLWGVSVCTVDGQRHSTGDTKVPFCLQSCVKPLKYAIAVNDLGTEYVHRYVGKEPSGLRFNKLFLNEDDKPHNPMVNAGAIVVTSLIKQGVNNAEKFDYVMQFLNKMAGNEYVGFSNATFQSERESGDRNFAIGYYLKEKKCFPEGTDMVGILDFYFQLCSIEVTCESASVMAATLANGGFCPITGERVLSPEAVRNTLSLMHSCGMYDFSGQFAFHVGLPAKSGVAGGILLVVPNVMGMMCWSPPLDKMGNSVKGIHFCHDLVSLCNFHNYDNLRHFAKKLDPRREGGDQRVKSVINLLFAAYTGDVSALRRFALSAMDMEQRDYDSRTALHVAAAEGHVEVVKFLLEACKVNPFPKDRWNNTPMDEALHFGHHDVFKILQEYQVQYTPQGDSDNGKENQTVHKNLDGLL
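Assay buffer: 45 mM KH2PO4 pH 8.2, 0.02% Tween-20. hKGA acts on L-glutamine (1 mM solution added); product glutamate is reported by an oxidase/peroxidase Amplex Red coupling, with fluorescence taken at baseline and 30 min.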
TrxR1 inh – rat TrxR1 inhibition; recombinant rTrxR1, NADPH fluorescence consumption, selenite substrate; AID 588453; O89049; 1% of 390,000 active; Potency, µM (series often up to 114 µM), actives largely listed as inhibitors; also: nearly all actives have a fitted effect of over 65% in size
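Rat TrxR1 (90 nM in the dispensed reagent) was pre-reduced with 400 uM NADPH for 5 min at room temperature, then incubated with compound for 15 min. After 400 uM selenite was added, NADPH fluorescence (Ex 340/Em 450 nm) was followed for 8 min.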
IDH1 R132H inh – blocks human mutant IDH1 R132H enzyme. O75874. IDH1-R132H enzyme, NADPH consumption, diaphorase/resazurin fluorescence. Potency, µM (series often up to 76.6 µM), most hits filed as inhibitors. 0.093% of 390,000 active; also: nearly all actives have a fitted effect of over 65% in size
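IDH1-R132H (0.5 ug/mL dispensed) in pH 7.5 Tris buffer was preincubated 30 min with compound, then given a substrate mix of 0.016 mM NADPH and 2 mM alpha-KG for 80 min at room temperature; remaining NADPH was read by diaphorase/resazurin fluorescence.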
TrxR1 substrate – substrates of rat thioredoxin reductase 1; O89049; purified TrxR1 substrate turnover, NADPH consumption readout; Potency, µM (titrated, usually from 114 µM); 0.01% of 390,000 active; AID 588456; also: nearly all actives have a fitted effect of over 50% in size
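Rat TrxR1, dispensed at 90 nM, was prereduced with 400 uM NADPH (final) for 5 min at ~22 deg C, then incubated with compound 15 min before 400 uM selenite. A first-read NADPH fluorescence drop versus no-compound background flagged substrates.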
IDH1 autofl – counter-screen for mutant IDH1 inhibitors: fluorescence interference. Resorufin detection reagent fluorescence interference, cell-free. inhibition of signal, % at 51.2 µM. AID 623980. 750 tested, under 10 active. shares compounds with IDH1 R132H inh
WT IDH1 inh – wild-type IDH1 (human) inhibition counterscreen. shares compounds with IDH1 R132H inh. WT IDH1 enzyme, NADPH diaphorase/resazurin fluorescence. Potency, µM (doses to about 115 µM), most hits filed as inhibitors. 9% of 750 active. AID 623995; also: nearly all actives have a fitted effect of over 55% in size
mIDH1 confirm – confirmation of human mutant IDH1 inhibitors; shares compounds with IDH1 R132H inh; IDH1 R132H enzyme, NADPH diaphorase/resazurin fluorescence; AID 624002; Potency, µM (titrated, usually from 76.6 µM), hits mostly inhibitors; 83% of 750 active; also: nearly all actives have a fitted effect of over 50% in size
Numbers stand for hits; – = inactive; ? = inconclusive; · = no result given; [ ] = dose if it differs, or a comment. Compounds with a hit are over-represented: about 1.2% of the library has one in this group of screens. Calls follow the shape of the dose curve; as a rule, active = well fitted curve in the direction sought with a large enough effect; inconclusive = small, poorly fitted or top-dose-only effect, or another doubt; inactive = no such curve, though single readings can be large; an effect the other way counts as inactive or inconclusive.

SMILES	GLS inh	TrxR1 inh	IDH1 R132H inh	TrxR1 substrate	IDH1 autofl	WT IDH1 inh	mIDH1 confirm
CCOC(=O)C1(C)C=C(Nc2ccc(C(=O)O)cc2)C(=O)N1c1ccc(C(=O)O)cc1 (stereo not drawn)	–	–	–	–	·	·	·
Cc1ncc(CO)c2c1Oc1nc(-c3ccccc3F)nc(SCC(=O)N(C)c3ccccc3)c1C2	–	?	52µM	?	–	–	?
O=C(O)Cc1sc(Nc2ccccc2Cl)nc1-c1ccccc1	–	–	–	–	·	·	·
CC1=CC(C)(C)N2C(=O)C3(C(C#N)=C(N)Oc4cc(O)ccc43)c3c(C)c(C)cc1c32 (stereo not drawn)	–	–	23µM	–	–	–	20µM
Cc1nn(-c2ccccc2)c(Cl)c1/C=N/NC(=O)OC(C)(C)C	–	–	–	–	·	·	·
Cc1ccc(-c2ccc(/C=N/N=C3/NC(=O)C(CC(=O)O)S3)o2)c([N+](=O)[O-])c1 (stereo not drawn)	–	–	–	?	·	·	·
CCOc1cccc(C2c3c(-c4cc(C)ccc4O)n[nH]c3C(=O)N2Cc2ccco2)c1 (stereo not drawn)	–	–	31.6µM	–	–	–	11.2µM
Clc1ccc(-c2csc(NNC3=NCCCCC3)n2)cc1	–	–	?	–	–	?	45µM
CCc1nnc(NS(=O)(=O)c2ccc(NC(=S)NC(=O)/C=C/c3ccc([N+](=O)[O-])cc3)cc2)s1	–	–	–	–	·	·	·
CCCCn1c(-c2ccc(C)cc2)c(C)n2c3c(=O)n(C)c(=O)n(C)c3nc12	–	–	?	–	–	–	11µM
O=C(COC(=O)/C=C/c1ccco1)Nc1ncc(C(F)(F)F)cc1Cl	–	?	–	–	·	·	·
Cc1cccc(NC(=O)COc2ccc(/C=C\c3[nH]c(=O)[nH]c(=O)c3[N+](=O)[O-])cc2)c1	–	–	52µM	–	–	?	32µM
COc1ccc(NC(=O)N(Cc2nnc3n2CCCCC3)c2ccc(OC)c(Cl)c2)cc1	–	–	–	–	·	·	·
CCO[C@@H]1OC(C(=O)NCc2ccccc2)=C[C@H](C)[C@H]1CCCO	–	–	–	–	·	·	·
N#CC1=C2N=C(N)c3ccccc3N2C2=C(C(=O)CCC2)C1c1ccc(F)cc1 (stereo not drawn)	–	–	?	–	–	–	?
CC(CCc1ccc2c(c1)OCO2)NN (stereo not drawn)	–	·	·	·	·	·	·
C[C@@H]1CN([C@H](C)CO)S(=O)(=O)c2ccc(C#Cc3ccccc3F)cc2O[C@H]1CN(C)C(=O)c1ccc2c(c1)OCO2	–	·	?	·	–	–	5.6µM
CC(C)(C)C1CCc2sc(-c3nnc(CCl)o3)cc2C1 (stereo not drawn)	–	–	52µM	–	–	–	40µM
COc1cccc(NC(=O)CN(C)CC(=O)NCc2ccc(F)cc2)c1	–	–[2.29 µM]	–	–	·	·	·
COc1ccc(N(CC(=O)NCc2ccco2)S(=O)(=O)c2ccc(C)cc2)cc1OC	–	–	–	–[0.0914 µM]	·	·	·
CCCCOc1cccc(C2c3c(-c4cc(C)ccc4O)n[nH]c3C(=O)N2CCOC)c1 (stereo not drawn)	–	–	31.6µM	–	–	–	22.4µM
CCn1c(=O)c2cc(C(=O)N(C)c3ccccc3F)sc2c2ccccc21	–	–	?	–	–	–	28µM
COc1ccccc1CN1CC(C(=O)N(C)Cc2ccncc2C)CCC1=O (stereo not drawn)	–	–	–	–	·	·	·
COc1ccc(-c2c(C)nc(N)nc2-c2ccc(OCc3ccc(C)cc3)cc2O)cc1OC	–	–	?	–	–	–	?
Cn1c(=O)c(NC2CCCCC2)c2c3c(cccc31)C(=O)c1ccccc1-2	–	–	?	–	–	–	22µM
SMILES	GLS inh	TrxR1 inh	IDH1 R132H inh	TrxR1 substrate	IDH1 autofl	WT IDH1 inh	mIDH1 confirm
CCCC(=O)Nc1ccc2c(c1)nc1n2CCN(CCOC)C1	–	?	–	–	·	·	·
COc1cc(C2c3c(-c4ccccc4O)n[nH]c3C(=O)N2Cc2ccco2)ccc1OCC(C)C (stereo not drawn)	–	–	?	–	–	–	20µM
CC(/C=C/c1ccco1)=N\NC(=O)c1cccc(Cl)c1	–	?	–	–	·	·	·
Cc1ccc(C(=O)N2CCc3ccccc32)o1	–	–	?	–	–	–	–
CCCN(C(=O)c1cc2c(=O)n(CC)c3ccccc3c2s1)c1ccccc1F	–	–	–	–	·	·	·
CC(C)(C)c1cc(CP(=O)(c2ccccc2)c2ccccc2)cc(C(C)(C)C)c1O	–	–	?	–	–	–	28µM
COc1ccc(Cl)cc1N(C(=O)c1ccco1)C(C(=O)NC1CCCC1)c1cccnc1 (stereo not drawn)	–	–	?	–	–	–	?
Cc1ccc(C)c(Sc2ccc(NC(=O)CCl)cc2)c1	–	–	?	–	–	–	39.8µM
CCN1c2ccccc2NC2C1C(C(C)=O)C(=O)N2c1ccc(Cl)cc1 (stereo not drawn)	–	–	–	–	·	·	·
Cc1cc(C)cc(NC(=O)CSc2c(C(C)C)cnc3c2c(=O)n(C)c(=O)n3C)c1	–	–	?	–	–	–	–
Cc1sc(NC(=O)c2ccco2)c(C(c2cccnc2)N2CCC(C)CC2)c1C (stereo not drawn)	–	?	?	–	–	–	?
Cc1c(OC(C(=O)O)c2ccccc2)ccc2c(-c3ccccc3)cc(=O)oc12 (stereo not drawn)	–	–	?	–	–	–	13µM
CCC(NC(=O)Nc1cc(OC)ccc1OC)c1c(-n2cccc2)sc2c1CCN(CC)C2 (stereo not drawn)	–	–	–	–	·	·	·
O=C(CN1C(=O)CC(c2ccco2)Sc2ccccc21)Nc1ccc(Br)cc1 (stereo not drawn)	–	–	–	–	·	·	·
Cc1ccc(C2Nc3cc(C)c(C)cc3-n3c(-c4ccccc4)c4c(=O)n(C)c(=O)n(C)c4c32)o1 (stereo not drawn)	?	–	–	–	·	·	·
CC(=O)SC[C@@H](C)C(=O)N1CCC[C@H]1C(=O)N[C@@H](Cc1ccccc1)C(=O)O	–	·	·	·	·	·	·
N#C/C(=C\c1ccccc1OCc1ccc(C(=O)O)cc1)C(=O)Nc1ccc(O)cc1	?	–	?	–	–	–	40µM
CCOc1ccccc1C(=O)Nc1cc(-c2nc3cccnc3s2)ccc1C	–	–	·	–	·	·	·
Cc1nc(NC(=O)COC(=O)[C@@H](NC(=O)c2ccco2)C(C)C)c(Cl)cc1Cl	–	–	–	–	·	·	·
